These results are taken from PubChem BioAssay (NCATS).

Results filed as inconclusive are left out. A call without a number means that no potency is given here. Activity calls are given as the source filed them. The call rests on the fitted dose curve; in most records, active means well fitted cell-killing curve with a large enough effect; inconclusive means small, poorly fitted or top-dose-only effect, or effect the other way; inactive means flat fitted curve, though single readings scatter. Where a SMILES comes first, the peptide text is derived from it. The star is where a group is joined. βNA = c1ccc2cc(N*)ccc2c1; Cbz = O=C(OCc1ccccc1)*

For this experiment, the system named is CAOV3. Briefly: Primary qHTS to identify gynecologic anti-cancer compounds using libraries of approved drugs and bioactive compounds (AID 1345084). Further: nearly all actives have a fitted effect of over 55% in size. Conditions: Gynecologic cancer cell panel viability, ATPlite luminescence, 48 h; series mostly up to 57.5 µM. An outline of the steps:
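In this quantitative HTS, cell killing is estimated from loss of ATP-dependent luciferase light. Cells see five compound concentrations over a 48 h exposure.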
As for `C/C(=C\CCC1(C)C2CC3C(C2)C31C)C(=O)O` (centres undefined), the Potency result is “inactive”.
Turning to `CCCC1=CC2=C(CO1)C(=O)C(C)(O)C(OC(=O)c1c(C)cc(OC)cc1O)C2` (centres undefined), the Potency entry was “inactive”.
Turning to `COc1cnc(-n2cnc(C)n2)c2[nH]cc(C(=O)C(=O)N3CCN(C(=O)c4ccccc4)CC3)c12`, the Potency result is “inactive”.
The same measure, in the same setting: next, `CCCC/C=C\CCCCCc1cc(=O)c2ccccc2n1C`: “inactive”.
The same measure, in the same setting: next, `CCN1CCN(C(=O)N[C@@H](C(=O)N[C@@H]2C(=O)N3[C@@H]2SC(C)(C)[C@@H]3C(=O)O)c2ccccc2)C(=O)C1=O`: “inactive”.
For `C[C@@H]1O[C@@H](O[C@@H]2[C@@H](O)[C@H](O[C@H]3[C@H](O[C@H]4CC[C@@]5(C)C(CC[C@]6(C)C5CC=C5[C@@H]7CC(C)(C)CC[C@]7(C(=O)O[C@@H]7O[C@H](CO)[C@@H](O)[C@H](O)[C@H]7O)CC[C@]56C)C4(C)C)O[C@H](C(=O)O)[C@@H](O)[C@@H]3O)OC[C@H]2O)[C@H](O)[C@H](O)[C@H]1O` (some centres undefined), the activity change, negative = cytotoxicity is -6.12% [at 11.6 µM] (inactive).
`COC(=O)C1=COC(O[C@@H]2O[C@H](CO)[C@@H](O)[C@H](O)[C@H]2O)/C(=C\COC(=O)/C=C/c2ccccc2)C1CC(=O)OCCc1ccc(O)cc1` (some centres undefined): the Potency entry is “inactive”.
Same read-out and setting: next, `C=CC(C)(O)CC/C=C(\C)C1CC=C(C)C(=O)O1` (centres undefined): “inactive”; `COc1cc(/C=C/C(=O)OC[C@H]2O[C@@H](OC3CC(C)=C(C(=O)O)C(C)(C)C3)[C@H](O)[C@@H](O)[C@@H]2O)cc(OC)c1O` (some centres undefined): “inactive”.
On to `CC1(C)C[C@H](O)C[C@@]2(C)[C@H]1[C@H](O)C=C1COC(=O)[C@@]12O`, for which the Potency result is “inactive”.
Take `O=C(O)Cc1cn([C@@H]2O[C@H](CO)[C@@H](O)[C@H](O)[C@H]2O[C@@H]2O[C@H](CO)[C@@H](O)[C@H](O)[C@H]2O)c2ccccc12`: the Potency entry was “inactive”.
On the same count and under the same terms, next, `C=C1CC[C@@]2(OC1)O[C@H]1CC3[C@@H]4CC=C5C[C@@H](O)C[C@@H](O[C@@H]6OC[C@H](O)[C@H](O)[C@H]6O[C@@H]6O[C@@H](C)[C@H](O)[C@@H](O)[C@H]6O)[C@]5(C)C4CC[C@]3(C)[C@H]1[C@@H]2C` (some centres undefined): “inactive”; `CC(C)CC(NC(=O)OCc1ccccc1)C(=O)NC(CC(C)C)C(=O)NC(CCC(=O)O)C(=O)Nc1ccc2ccccc2c1` (stereo not drawn) (Cbz-Leu-Leu-Glu-βNA; configuration not given here): “inactive”.
For the compound `OC[C@@]1(O)CO[C@H](OC[C@H]2O[C@@H](OC(CCCCc3ccc(O)cc3)CCc3ccc(O)cc3)[C@H](O)[C@@H](O)[C@@H]2O)[C@@H]1O` (some centres undefined), the Potency result is “inactive”.
The same measure, in the same setting: next, `Nc1ccc(-n2nc(C(F)(F)F)cc2C(F)(F)F)cc1`: “inactive”.
Still for that read-out and setting: next, `C/C(=C\C(=O)C[C@@]12C(=O)O[C@]3(C)CC[C@H]1C[C@H]23)C(N)=O`: “inactive”.
Take `Nc1ncnc2c1C(=O)N(c1ccc(C3CCC(CC(=O)O)CC3)cc1)CCO2` (centres undefined): the Potency result was “inactive”.
The same measure, in the same setting: next, `COC1OC(=O)C2=C1C1(C)CCCC(C)(C)C1CC2O` (centres undefined): “inactive”; `C=C(CC/C=C(\C)C(=O)O)C1(O)CC=C(C)CC1` (centres undefined): “inactive”.
Same read-out and setting: next, `CC(C)Oc1ccc(-c2nc(-c3cccc4c3CCC4NCCC(=O)O)no2)cc1C#N` (centres undefined): “inactive”.
For `C=C1CC[C@@]2(OC1)O[C@H]1CC3[C@@H]4CC=C5C[C@H](O[C@H]6OC[C@@H](O)C(O)[C@@H]6O[C@@H]6O[C@@H](C)[C@H](O)[C@@H](O[C@@H]7O[C@H](CO)[C@@H](O)[C@H](O)[C@H]7O)[C@H]6O)C[C@@H](O)[C@]5(C)C4CC[C@]3(C)[C@H]1[C@@H]2C` (some centres undefined), the activity change, negative = cytotoxicity is -11% [at 11.6 µM] (inactive).
In the case of `CC(C)c1cc2c(c(O)c1O)[C@@]13CCCC(C)(C)C1[C@@H](O)[C@@H]2OC3=O` (some centres undefined), the Potency entry was “inactive”.
Regarding `COc1cccc(C)c1C(=O)O[C@@H]1C[C@H](O[C@H]2[C@H](O)C[C@H](O[C@@H]3CCC[C@H]4[C@H]3C=C[C@@H]3CCCC/C=C/[C@H]5C=C(C(=O)O)[C@@H](C)C[C@@]56OC(=O)C(=C6O)OC(=O)[C@@]34C)O[C@@H]2C)O[C@H](C)[C@H]1O`, the activity change, negative = cytotoxicity is 3.73% [at 11.6 µM] (inactive).
The same measure, in the same setting: next, `CC(=O)OC1C(CO)OC(O[C@H]2[C@H](OC(=O)[C@]34CCC(C)(C)C[C@H]3C3=CCC5[C@@]6(C)CC[C@H](O[C@@H]7O[C@H](C(=O)O)[C@@H](O)[C@H](O[C@@H]8OC[C@@H](O)[C@H](O)[C@H]8O)[C@H]7O[C@@H]7O[C@H](CO)[C@H](O)[C@H](O)[C@H]7O)[C@@](C)(C=O)C6CC[C@@]5(C)[C@]3(C)C[C@H]4O)O[C@H](C)[C@H](OC3OC(C)C(OC4OCC(O)C(O)C4O)C(O)C3O)[C@@H]2O)C(O)C1O` (some centres undefined): -15% [at 6.55 µM] (inactive).
